Experimental findings from PubChem BioAssay AID1508600 (Functional Genomics Laboratory (NCATS/FGL), 2020) are described below.

About 3,700 (7%) of roughly 53,000 sequences were called active.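 Rule for the calls: active = gene knockdowns whose robust z-score for IL-1 alpha signal is at least 2 or at most -2, so actives lie on both sides; inactive = the rest.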 The full list was thinned out, with actives kept by preference.

This experiment in a line: Components of the Cytosolic LPS Sensing Pathway: Gene Identification via Genome-wide siRNA Screen.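 Note: robust z of the log signal after scaling to non-targeting control siRNA wells of the plate.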 Particulars: RAW264.7 macrophages, IL-1a HTRF, actives lie on both sides, screened at 100 nM (by protocol), cells primed 5 h with Pam3CSK4 first. The procedure, abridged:
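Read-out: IL-1a HTRF on supernatant, divided by plate negative-control median ×100, log-transformed and converted to robust z-score. Cells were RAW264.7 given 100 nM siRNA, Pam3CSK4-primed 5 hours, then LipidA-transfected 24 hour.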
Background: In TR-FRET formats the signal depends on donor and acceptor labels being close together.
Take GCUUUGAGAGGUGUUGAUATT against Gm6116: the z-score was -0.864 (inactive).
Under GGGCAUAUUCAAACUUGUGTT against Elf2 stands -1.68 (inactive); under GGAGGUGACUAUCAUUUUUTT against Gng4, -0.498 (inactive).
Next, CCAUGUCAAACACCUUAGUTT against Crebzf: 1.26 (inactive); CGUUGCUGACUGCUAUGAATT against Tmprss13: -1.22 (inactive).
Under GGUACCAUCCGGAAUACAATT against Zdhhc19 stands 3.95 (active); under CCGUGUGGUCUGAUAAAAGTT against Fbxl8, -0.714 (inactive); under GCCGGGACCAUGAUUAUAGTT against Rbm10, 2.7 (active).
For the sequence GAGACAGAUAGGCAGAAAATT against Olfr478, the z-score was -1.02 (inactive).
Next, GGGACCUUGAUCAAAACCUTT against Gp5: -0.215 (inactive); GGCUGUCACUUUAUAGGCATT against Wrnip1: -0.862 (inactive); GGCAUUUACCAAGUUCCUGTT against Olfr522: -1.26 (inactive).
Take GGCCUACCACCUUCAGAAGTT against Rpl37: the z-score was 2.01 (active).
Under GGAAAUAAAACAGAUUUGGTT against Atpaf1 stands 0.576 (inactive).
Under GCUUAAAAGUGAAGUCUUGTT against Tmem203 stands -0.615 (inactive).
Under GCAUUAAAGGAGUCCGAAUTT against Cpn1 stands -0.328 (inactive); under GGAGAAACUGAAACAAGCUTT against Gpc4, 0.403 (inactive); under GAGAGCGGAGAGAUCAAAGTT against Iltifb, 0.108 (inactive).
GGAAAAAUGGCAACUUCAATT against Dock3: the z-score was 0.766 (inactive).
Under CCAUAUGGCUUGUGGCAGATT against Scn1b stands -0.245 (inactive); under GGCUCCACACGAUUGUUAGTT against Gne, -0.0134 (inactive); under GGAUUACAGAAGCCCACACTT against Plekhn1, -0.719 (inactive).
On to CCGUUUUCGCUUUGAGAAATT against Smarcad1, for which the z-score was 4.47 (active).
For GCAGGUGCCUUCAAAAACCTT against Pm20d2, the z-score is -0.926 (inactive).
Under GCUCAGCUAGCAGAAAUUCTT against Nlrp2 stands -1.76 (inactive).
Under GGAGAUUCACUUUCUAUCUTT against B3gnt9 stands 0.656 (inactive); under GGAACCUACCUCACCUUUGTT against Fscn3, -0.749 (inactive).
Consider GGGAUUUCGAGAGACUAGCTT against Dock9, for which the z-score is -0.487 (inactive).
Consider GGGUGUGUUGGAUACCUAUTT against Adig, for which the z-score is 2.03 (active).
Next, GGCCUAUUUGUUUUUGAAATT against Mthfd2: 1.45 (inactive); GGAUAAGAGAAAAACAGAATT against Ect2: 0.141 (inactive).
Next, GGAGCAUAGAAAAGACAAUTT against Grk2: 2.69 (active).
Consider GCACAAAUAAAGAUAAGAGTT against Uox, for which the z-score was -0.178 (inactive).
Next, CCACGUGUCUUAGAAUUAATT against Gas1: 1.67 (inactive).
In the case of GGAUUCACACAGAGGUAAATT against Zfp169, the z-score is -0.215 (inactive).
For “GCUAACAACGUGUGCUUCUTT against Fam20a”, the z-score is -0.174 (inactive).
Take CCUUGGACUAUGGCAAAAATT against Neurod6: the z-score is 0.418 (inactive).
Consider CCCAUGAUCUGGAAGAGACTT against Il1a, for which the z-score is -2.08 (active).
Under GGAUCAAUUGACCACAAACTT against Magi3 stands 0.164 (inactive); under CCUGGUAUAUUACCGCUUCTT against P3h4, 0.519 (inactive); under GGCAGGACGAACAUGGCUATT against Hspb1, 1.2 (inactive).
Next, GGCAUCCAGACAAGUGAUGTT against Zer1: 0.699 (inactive).
Turning to GGAUGAAGAUGGAGACAUGTT against Lmx1b, the z-score was -2.58 (active).
Under GCUCUGUCUUAAGAGACUATT against Smo stands 2.39 (active); under CCUCAGCAAAUAUAUGGCATT against Ccdc7b, 0.0117 (inactive); under “GGUUAUCAGAGGUUUAGUUTT against Oser1”, 0.23 (inactive).
Regarding GUGUGCUAUGAGCAAUGCCTT against Sprr2a1, the z-score was -1.34 (inactive).
GGAAAUAGACACCAAGAGCTT against Mau2: the z-score is -1.64 (inactive).
Next, GCACUUCCGACUUUUUCACTT against Mettl24: -1.69 (inactive); GGGUAGUUAUACAAACUAATT against Snapc5: 1.53 (inactive).
With AUGCGUCCUUCACCAACGATT against Tmem158, the z-score is -3.28 (active).
Next, GGGUCAGAUUUUCAAUGUCTT against Bmpr1b: 0.8 (inactive).
For “GGAAGAUCGAGAAUGUUCCTT against Ppih”, the z-score is 0.174 (inactive).
Turning to CCCAAUGACAAUAAAGACCTT against Mmp25, the z-score is -0.936 (inactive).
Under GGUUCUGACCACCUACAUATT against Htr3a stands -1.62 (inactive).
Under GGUCACACCCACCAUUACGTT against Serpina11 stands -0.765 (inactive); under GGAGAACACCAAAAAGGGCTT against Uncx, -1.26 (inactive); under CCGUUGGAGUCCAACCUAUTT against Ube2a, 2.2 (active).
Turning to GGAGAAGCAAACUGCACCUTT against Cacng6, the z-score is 1.08 (inactive).
Regarding GGACAUAAAACUUUUCAGUTT against Foxf2, the z-score was 1.02 (inactive).
Under GGAUUUAUUUGCCAACACUTT against Actbl2 stands -2.28 (active); under GCAAGUCUGGAUGGAUGAGTT against 1190005I06Rik, -1.54 (inactive).
Under GCCCUUCAAAAGGAGCAGUTT against Cap1 stands 1.86 (inactive); under GGACAUUUAUCCCAUGACATT against Coro2b, 0.814 (inactive).
Next, GGAUAAUGGAGCAAAUUGCTT against Slc22a1: -0.522 (inactive).
With CGGAUGAGGUUUCUUUUAUTT against Phkb, the z-score is 0.415 (inactive).
Under GGUGAGAUAGGUCUAGUUGTT against Col10a1 stands -0.273 (inactive).
Under GGAAAUUACCUUGAUGAUGTT against Anxa4 stands -1.59 (inactive).
